Records with an inconclusive call do not appear. Calls of active or inactive are those of the source. Unless noted, calls come from the whole dose curve; as a rule, active = well fitted curve in the direction sought with a large enough effect in the repeat runs; inconclusive = weak or mixed curves; inactive = flat fitted curve, though single readings scatter.
Tested on: not listed separately
Assay: qHTS assay to test for compound auto fluorescence at 460 nm (blue) in HepG2 cells (AID 720687)
Settings: autofluorescence 405/460 nm, 1 h; series mostly up to 91.3 µM; fluorescence, % of fluorescent control: at the top concentration
Outline: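 HepG2 cells in MEM with 10% FBS, attached overnight at 37 C, were exposed to compound or DMSO for 1 hr at 37 C, 5% CO2. Blue fluorescence was read at 405/460 nm, with triamterene as reference fluorophore.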
% is set by controls: 0 for no effect and ±100 for the full control effect.

Structure (SMILES)	outcome	fluorescence, % of fluorescent control
C=C(C)C(=O)OCC(CC)CCCC (centres undefined)	inactive	–
CC[N+](=O)[O-]	inactive	–
O=C(O)Cc1ccccc1	inactive	–
Cc1ccc(O)c(C)c1	inactive	–
Sc1ccccc1	inactive	–
Oc1c(Br)cc(Br)cc1Br	inactive	–
Cc1cc(Cl)ccc1OC(C)C(=O)O (centres undefined)	inactive	–
Nc1cc(Cl)cc(Cl)c1	inactive	–
c1ccc2c(c1)CCCC2	–	-0.136% (inactive)
N#Cc1ccccn1	inactive	–
C[C@H]1C(=O)O[C@@H]2CCN3CC=C(COC(=O)[C@](C)(O)[C@]1(C)O)[C@H]23	inactive	–
CN(C)CCC#N	inactive	–

Target: Glucocorticoid receptor (Homo sapiens) (UniProt P04150)
Assay: qHTS assay to identify small molecule agonists of the glucocorticoid receptor (GR) signaling pathway (AID 720691; active = well fitted activation curve with a large enough effect in the signal ratio in the repeat runs, not every such curve was filed as active; the % refers to the signal ratio)
Settings: GR-bla HeLa, beta-lactamase reporter ratio, 18 h; series mostly up to 62.4 µM; activation: at the top concentration
Outline: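 Cells: GR-bla HeLa, endogenous GR with stably integrated GRE-beta-lactamase reporter. Treatment 18 h, 37 C, compounds delivered in DMSO. Detection via LiveBLAzer B/G FRET substrate, 2 h RT, fluorescence intensity.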

Glucocorticoid receptor (Homo sapiens), sequence (P04150 whole entry, looked up): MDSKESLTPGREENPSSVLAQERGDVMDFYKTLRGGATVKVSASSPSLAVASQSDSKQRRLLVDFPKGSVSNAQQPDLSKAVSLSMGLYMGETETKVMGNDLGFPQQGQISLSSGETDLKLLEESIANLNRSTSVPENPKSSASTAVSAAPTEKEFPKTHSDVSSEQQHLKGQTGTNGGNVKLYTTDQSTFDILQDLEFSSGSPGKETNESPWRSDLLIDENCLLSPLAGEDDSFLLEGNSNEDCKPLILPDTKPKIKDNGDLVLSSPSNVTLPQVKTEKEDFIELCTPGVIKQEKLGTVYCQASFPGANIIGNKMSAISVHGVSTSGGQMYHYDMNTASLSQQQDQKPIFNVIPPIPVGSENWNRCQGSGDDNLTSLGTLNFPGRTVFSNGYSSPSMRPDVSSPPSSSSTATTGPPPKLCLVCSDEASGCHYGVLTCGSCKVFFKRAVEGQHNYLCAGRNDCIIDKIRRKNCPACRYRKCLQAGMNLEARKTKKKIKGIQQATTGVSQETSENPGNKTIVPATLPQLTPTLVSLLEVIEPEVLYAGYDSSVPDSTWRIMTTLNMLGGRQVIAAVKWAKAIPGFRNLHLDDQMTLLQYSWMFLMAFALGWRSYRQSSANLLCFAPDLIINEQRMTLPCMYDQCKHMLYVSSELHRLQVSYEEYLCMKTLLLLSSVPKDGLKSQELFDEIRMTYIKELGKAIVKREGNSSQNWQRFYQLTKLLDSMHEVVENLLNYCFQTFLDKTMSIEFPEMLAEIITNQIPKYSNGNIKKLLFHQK

Structure (SMILES)	outcome
CC(C)(C)C(=O)CCl	inactive
C=C(C)C(=O)OCC(CC)CCCC (centres undefined)	inactive
CC[N+](=O)[O-]	inactive
COP(=S)(OC)Oc1ccc(SC)c(C)c1	inactive
Nc1nc(N)nc(NC2CC2)n1	inactive
CCNc1nc(Cl)nc(NC(C)C)n1	inactive
Cc1ccc(O)c(C)c1	inactive
Sc1ccccc1	inactive
OCCCCO	inactive
CNC(=O)O/N=C/C(C)(C)S(C)(=O)=O	inactive
c1ccc2c(c1)CCCC2	inactive
CN1C(=O)CCS(=O)(=O)C1c1ccc(Cl)cc1 (centres undefined)	inactive
OCC(O)CCl (centres undefined)	inactive
Cc1ccc(N=C=O)cc1N=C=O	inactive
C[C@H]1C(=O)O[C@@H]2CCN3CC=C(COC(=O)[C@](C)(O)[C@]1(C)O)[C@H]23	inactive
CN(C)CCC#N	inactive
Nc1ncc([N+](=O)[O-])s1	inactive
